# In PubChem BioAssay (EPA / NIEHS):
# Results filed as inconclusive are left out. Active and inactive are the calls of the source. The calls were made as follows: active = hit-call score of the fitted dose curve at least 0.9, where 1 is the maximum; inconclusive = response in the unintended direction; inactive = score below 0.9.
# Legend:
# [1] = molecular target: rat Serotonin Transporter (SERT), Slc6a4 (gene 25553) (UniProt P31652); assay: NVS_TR_rSERT: NovaScreen (NVS) Transporter Assay for rat Serotonin Transporter (SERT) (AID 2283375)
# Sequence of rat Serotonin Transporter (SERT), Slc6a4 (gene 25553) (P31652 whole entry, looked up): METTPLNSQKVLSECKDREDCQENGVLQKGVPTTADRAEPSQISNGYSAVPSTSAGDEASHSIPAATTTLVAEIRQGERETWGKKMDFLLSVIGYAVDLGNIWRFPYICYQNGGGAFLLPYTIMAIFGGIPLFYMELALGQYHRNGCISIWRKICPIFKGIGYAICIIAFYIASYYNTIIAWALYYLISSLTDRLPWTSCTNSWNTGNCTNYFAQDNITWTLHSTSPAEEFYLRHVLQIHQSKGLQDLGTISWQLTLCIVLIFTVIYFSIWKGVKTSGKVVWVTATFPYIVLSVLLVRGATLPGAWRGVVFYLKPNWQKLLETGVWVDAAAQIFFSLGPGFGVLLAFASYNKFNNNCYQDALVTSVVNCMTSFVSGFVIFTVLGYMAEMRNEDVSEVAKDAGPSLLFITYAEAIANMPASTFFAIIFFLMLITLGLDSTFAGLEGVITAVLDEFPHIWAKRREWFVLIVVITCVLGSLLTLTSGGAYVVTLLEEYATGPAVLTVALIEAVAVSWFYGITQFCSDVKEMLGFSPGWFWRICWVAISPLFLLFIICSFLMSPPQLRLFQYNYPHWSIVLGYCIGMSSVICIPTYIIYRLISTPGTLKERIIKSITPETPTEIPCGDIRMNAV
# Method: NVS_TR_rSERT is a biochemical, single-readout assay that uses extracted gene-proteins from Rat forebrain membranes in a tissue-based cell-free assay. Measurements were taken 1 hour after chemical dosing in a 96-well plate.NVS_TR_rSERT is one of one assay component(s) measured or calculated from the NVS_TR_rSERT assay. It is designed to make measurements of radioligand binding, a form of binding reporter, as detected with scintillation counting signals by Filter-based radiodetection technology.Data from the assay component NVS_TR_rSERT was analyzed into 1 assay endpoint. This assay endpoint, NVS_TR_rSERT, was analyzed in the positive analysis fitting direction relative to DMSO as the negative control and baseline of activity. […] Furthermore, this assay endpoint can be referred to as a primary readout, because the performed assay has only produced 1 assay endpoint. […]
# Binding assays used specific radioligands (tritiated, iodinated) with non-radioactive competitive displacement ligands in agonist or antagonist protocols (as indicated) and various reference compounds and inhibitors to titrate specific binding to receptors and transporters. Most enzyme assays (CYPs, kinases, phosphatases, proteases, HDACs) used recombinant protein and specific substrates (fluorescence mostly, some colorimetric and radioactive) and inhibitors, followed by a biochemical separation of substrate and product. […]
# [2] = molecular target: mouse Estrogen Receptor alpha (Era), Esr1 (gene 13982) (UniProt P19785); assay: NVS_NR_mERa: NovaScreen (NVS) Nuclear Receptor Binding Assay for mouse Estrogen Receptor alpha (Era) (AID 2283378);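 also: hit means loss of bound radioligand signal relative to DMSO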
# Sequence of mouse Estrogen Receptor alpha (Era), Esr1 (gene 13982) (P19785 whole entry, looked up): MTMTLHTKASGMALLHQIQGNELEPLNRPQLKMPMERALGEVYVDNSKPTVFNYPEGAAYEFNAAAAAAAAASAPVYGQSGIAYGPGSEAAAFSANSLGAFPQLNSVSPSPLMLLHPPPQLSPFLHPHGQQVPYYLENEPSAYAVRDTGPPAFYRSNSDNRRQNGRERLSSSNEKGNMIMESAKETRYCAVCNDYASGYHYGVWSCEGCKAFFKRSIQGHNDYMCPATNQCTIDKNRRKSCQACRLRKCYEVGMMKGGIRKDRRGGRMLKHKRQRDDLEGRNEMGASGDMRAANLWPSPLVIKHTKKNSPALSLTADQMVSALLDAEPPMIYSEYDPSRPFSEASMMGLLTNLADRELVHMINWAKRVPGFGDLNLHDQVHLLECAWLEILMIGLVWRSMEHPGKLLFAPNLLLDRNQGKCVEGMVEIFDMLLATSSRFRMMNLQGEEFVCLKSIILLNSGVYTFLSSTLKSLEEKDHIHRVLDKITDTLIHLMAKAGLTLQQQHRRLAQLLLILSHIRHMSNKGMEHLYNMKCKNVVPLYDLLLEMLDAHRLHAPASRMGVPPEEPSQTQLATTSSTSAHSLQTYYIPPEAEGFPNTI
# In short: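 Filter radiodetection of radioligand displacement from extracted receptor protein, measured 18 h post-dose. Single 25 uM concentration in duplicate initially, with concentration-series follow-up. Binding loss fitted relative to DMSO.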
# [3] = molecular target: human Norepinephrine Transporter (NET), SLC6A2 (gene 6530) (UniProt P23975); assay: NVS_TR_hNET: NovaScreen (NVS) Transporter Assay for human Norepinephrine Transporter (NET) (AID 2283377);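 also: cell-free membrane protein extracted from CHO cells expressing human NET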;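 as to AC50: displacement of radioligand from human NET seen as loss of scintillation signal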
# Sequence of human Norepinephrine Transporter (NET), SLC6A2 (gene 6530) (P23975 whole entry, looked up): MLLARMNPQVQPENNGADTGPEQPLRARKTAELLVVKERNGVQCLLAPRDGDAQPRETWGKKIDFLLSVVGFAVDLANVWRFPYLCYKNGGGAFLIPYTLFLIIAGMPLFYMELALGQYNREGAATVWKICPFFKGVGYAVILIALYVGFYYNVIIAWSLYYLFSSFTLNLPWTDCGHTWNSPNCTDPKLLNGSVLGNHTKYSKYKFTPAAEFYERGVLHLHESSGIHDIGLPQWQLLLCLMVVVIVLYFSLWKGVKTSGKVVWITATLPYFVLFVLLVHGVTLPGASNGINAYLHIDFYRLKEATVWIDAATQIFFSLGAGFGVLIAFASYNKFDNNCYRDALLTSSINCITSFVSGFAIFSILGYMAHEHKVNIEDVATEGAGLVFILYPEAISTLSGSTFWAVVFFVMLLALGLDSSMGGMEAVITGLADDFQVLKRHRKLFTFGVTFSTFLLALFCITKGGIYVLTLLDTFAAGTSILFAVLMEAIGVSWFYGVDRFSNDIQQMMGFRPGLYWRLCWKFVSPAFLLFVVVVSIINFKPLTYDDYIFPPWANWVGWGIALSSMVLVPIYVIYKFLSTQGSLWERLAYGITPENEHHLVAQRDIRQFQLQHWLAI
# In short: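 CHO cell extracts expressing the transporter; tritiated or iodinated tracer displaced competitively; filtration plus scintillation readout at 1 h. Single-point duplicates at 25 uM, concentration series for follow-up; activity = signal drop relative to DMSO.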
# [4] = molecular target: Peroxisome proliferator-activated receptor gamma (Homo sapiens) (UniProt P37231); assay: NVS_NR_hPPARg: NovaScreen (NVS) Nuclear Receptor Binding Assay for human Peroxisome Proliferator-activated Receptor gamma (PPARg) (AID 2283370)
# Sequence of Peroxisome proliferator-activated receptor gamma (Homo sapiens) (P37231 whole entry, looked up): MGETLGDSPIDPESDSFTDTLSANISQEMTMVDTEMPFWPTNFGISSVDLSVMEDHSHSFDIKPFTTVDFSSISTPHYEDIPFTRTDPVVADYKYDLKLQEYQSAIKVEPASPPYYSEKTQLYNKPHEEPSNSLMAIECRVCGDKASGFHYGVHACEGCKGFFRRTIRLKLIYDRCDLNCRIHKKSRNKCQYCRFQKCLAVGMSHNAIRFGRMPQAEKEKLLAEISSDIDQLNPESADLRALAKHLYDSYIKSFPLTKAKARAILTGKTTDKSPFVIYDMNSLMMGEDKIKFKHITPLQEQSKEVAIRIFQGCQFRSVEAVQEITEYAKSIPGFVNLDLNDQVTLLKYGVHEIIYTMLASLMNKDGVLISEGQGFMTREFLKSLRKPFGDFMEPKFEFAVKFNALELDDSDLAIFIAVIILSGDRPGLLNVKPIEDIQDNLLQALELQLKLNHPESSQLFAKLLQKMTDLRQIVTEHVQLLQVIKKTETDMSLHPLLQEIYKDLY
# In short: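 Fluorescence polarization readout of ligand binding to extracted human PPARg, measured at 2 h. Duplicate single-point screen at 25 uM, then concentration-series retesting; activity defined as signal loss versus DMSO.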
# [5] = molecular target: Estrogen receptor beta (Homo sapiens) (UniProt Q92731); assay: OT_ER_ERbERb_1440: Odyssey Thera (OT) 24-hour HEK293T Protein-Complementation Assay for Estrogen Receptor-beta/-beta Homodimer (AID 2283380);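 also: scored as signal increase over DMSO baseline for both agonists and antagonists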
# Sequence of Estrogen receptor beta (Homo sapiens) (Q92731 whole entry, looked up, the tested form may be a part): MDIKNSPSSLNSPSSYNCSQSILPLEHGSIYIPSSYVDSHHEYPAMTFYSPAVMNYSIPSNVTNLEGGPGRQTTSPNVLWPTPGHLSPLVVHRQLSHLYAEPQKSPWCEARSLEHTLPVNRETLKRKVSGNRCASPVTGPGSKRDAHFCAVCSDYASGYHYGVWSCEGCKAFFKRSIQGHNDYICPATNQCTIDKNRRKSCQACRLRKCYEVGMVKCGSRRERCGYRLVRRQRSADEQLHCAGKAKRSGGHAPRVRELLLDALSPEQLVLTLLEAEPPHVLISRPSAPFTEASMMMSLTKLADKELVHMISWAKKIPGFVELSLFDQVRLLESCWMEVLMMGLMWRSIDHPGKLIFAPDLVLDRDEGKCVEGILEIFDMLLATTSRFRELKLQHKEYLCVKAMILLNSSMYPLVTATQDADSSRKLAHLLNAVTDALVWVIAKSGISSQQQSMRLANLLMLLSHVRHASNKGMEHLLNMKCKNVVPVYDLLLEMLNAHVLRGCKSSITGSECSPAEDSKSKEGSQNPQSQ
# In short: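 HEK293T cells stably expressing ER beta LBD (aa 310-547) homodimer fragment-complementation reporter, dosed 24 h. Cells formaldehyde-fixed, Draq5-stained; gain in nuclear (agonist) or nuclear plus cytoplasmic (antagonist) fluorescence versus DMSO read by laser scanning cytometry.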
# [6] = molecular target: Agonist Androgen Response Element (ARE), AR (gene 367) (UniProt P10275); assay: OT_AR_ARELUC_AG_1440: Odyssey Thera (OT) 24-hour CHO-K1 Luciferase Assay for Agonist Androgen Response Element (ARE) (AID 2283379)
# Sequence of Agonist Androgen Response Element (ARE), AR (gene 367) (P10275 whole entry, looked up): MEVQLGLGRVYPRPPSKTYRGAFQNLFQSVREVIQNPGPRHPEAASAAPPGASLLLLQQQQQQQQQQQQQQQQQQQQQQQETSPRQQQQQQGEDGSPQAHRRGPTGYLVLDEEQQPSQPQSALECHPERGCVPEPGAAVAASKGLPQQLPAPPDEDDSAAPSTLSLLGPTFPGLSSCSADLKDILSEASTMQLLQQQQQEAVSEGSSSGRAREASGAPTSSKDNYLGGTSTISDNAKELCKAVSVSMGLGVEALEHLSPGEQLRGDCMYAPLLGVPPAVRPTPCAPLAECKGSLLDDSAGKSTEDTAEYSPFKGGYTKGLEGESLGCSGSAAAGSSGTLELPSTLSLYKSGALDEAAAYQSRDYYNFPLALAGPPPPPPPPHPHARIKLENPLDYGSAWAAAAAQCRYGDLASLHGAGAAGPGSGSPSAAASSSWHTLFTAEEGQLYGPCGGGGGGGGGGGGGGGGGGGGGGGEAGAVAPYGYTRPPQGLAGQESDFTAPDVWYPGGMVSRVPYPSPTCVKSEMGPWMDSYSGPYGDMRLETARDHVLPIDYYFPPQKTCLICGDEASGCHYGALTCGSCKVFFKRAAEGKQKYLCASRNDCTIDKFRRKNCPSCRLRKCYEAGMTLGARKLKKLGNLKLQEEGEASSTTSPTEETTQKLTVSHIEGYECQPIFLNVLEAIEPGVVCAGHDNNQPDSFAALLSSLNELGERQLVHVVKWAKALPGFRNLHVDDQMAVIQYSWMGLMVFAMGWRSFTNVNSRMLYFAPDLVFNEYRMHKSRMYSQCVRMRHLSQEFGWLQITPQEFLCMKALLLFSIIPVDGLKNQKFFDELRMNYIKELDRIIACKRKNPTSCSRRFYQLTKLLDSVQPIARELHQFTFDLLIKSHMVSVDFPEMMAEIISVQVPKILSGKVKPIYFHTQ
# In short: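 Gain-of-signal reporter endpoint: cells (CHO-K1, hamster) are treated 24 h, luciferin/ATP reagent added, and luminescence compared with DMSO baseline.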
# [7] = molecular target: human Dopamine Transporter (DAT), SLC6A3 (gene 6531) (UniProt Q01959); assay: NVS_TR_hDAT: NovaScreen (NVS) Transporter Assay for human Dopamine Transporter (DAT) (AID 2283374);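 also: activity means loss of bound radioligand signal relative to DMSO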
# Sequence of human Dopamine Transporter (DAT), SLC6A3 (gene 6531) (Q01959 whole entry, looked up): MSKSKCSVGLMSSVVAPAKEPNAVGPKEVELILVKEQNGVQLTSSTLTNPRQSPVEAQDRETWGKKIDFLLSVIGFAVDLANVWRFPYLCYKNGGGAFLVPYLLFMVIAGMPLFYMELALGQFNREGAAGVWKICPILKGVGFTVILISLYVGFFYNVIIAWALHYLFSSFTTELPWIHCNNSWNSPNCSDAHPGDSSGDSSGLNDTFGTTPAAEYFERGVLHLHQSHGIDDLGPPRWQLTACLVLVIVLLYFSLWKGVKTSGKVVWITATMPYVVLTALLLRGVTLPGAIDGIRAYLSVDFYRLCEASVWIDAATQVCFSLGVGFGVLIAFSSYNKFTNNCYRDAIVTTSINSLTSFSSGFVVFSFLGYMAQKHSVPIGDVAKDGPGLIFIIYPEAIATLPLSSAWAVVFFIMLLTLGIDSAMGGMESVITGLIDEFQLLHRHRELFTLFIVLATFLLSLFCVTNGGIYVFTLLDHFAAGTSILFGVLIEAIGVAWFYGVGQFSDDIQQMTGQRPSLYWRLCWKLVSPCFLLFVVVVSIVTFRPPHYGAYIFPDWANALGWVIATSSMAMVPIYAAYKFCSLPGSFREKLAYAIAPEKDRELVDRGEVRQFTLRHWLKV
# In short: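 hDAT membranes + tritiated/iodinated radioligand, competitive displacement; 1 h; filter scintillation readout. Single conc 25 uM (duplicate), then conc-response for actives. DMSO = negative control.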
compound,measurement,setting,value
COc1ccc(CCN2CCC(Nc3nc4ccccc4n3Cc3ccc(F)cc3)CC2)cc1,AC50,[1],2.26 µM (active)
CCCCCCCCCCCC(=O)OCC(O)CO (stereo not drawn),AC50,[2],6.68 µM (active)
CCCCCCCCCCCCCCCC(=O)OC/C=C(C)/C=C/C=C(C)/C=C/C1=C(C)CCCC1(C)C,outcome,[3],inactive
COc1cc(Cl)c(OC)cc1N,AC50,[3],25 µM (active)
CN(C)c1cccc(O)c1,outcome,[4],inactive
same,outcome,[5],inactive
COc1ccccc1N=Nc1c(S(=O)(=O)O)cc2cc(S(=O)(=O)O)cc(NC(C)=O)c2c1O,outcome,[4],inactive
same,outcome,[5],inactive
CCCCCCC(=O)c1ccccc1,outcome,[5],inactive
COc1cccc(OC)c1O,outcome,[3],inactive
OCc1cccc(Oc2ccccc2)c1,outcome,[6],inactive
same,AC50,[5],59.1 µM (active)
O=C(Nc1ccc2c(O)c(N=Nc3ccc(N=Nc4ccc(S(=O)(=O)O)cc4)cc3)c(S(=O)(=O)O)cc2c1)c1ccccc1,outcome,[4],inactive
same,outcome,[5],inactive
C=CC(C)(O)CCC=C(C)C (stereo not drawn),outcome,[4],inactive
same,outcome,[5],inactive
O=C1NC2NC(=O)NC2N1 (stereo not drawn),AC50,[5],7.06 µM (active)
CCCCCCCCSCCO,outcome,[6],inactive
Nc1ccc(N)c2c1C(=O)c1ccccc1C2=O,AC50,[6],1.71 µM (active)
same,outcome,[5],inactive
C[C@@H]1CCN(C(=O)[C@H](CCCN=C(N)N)NS(=O)(=O)c2cccc3c2NC[C@H](C)C3)[C@@H](C(=O)O)C1,outcome,[3],inactive
CCCCC(CC)COC(C)=O (stereo not drawn),outcome,[5],inactive
O=[N+]([O-])c1ccc(O)cc1C(F)(F)F,AC50,[5],68.4 µM (active)
COc1ccc(OC)c(N=Nc2c(O)ccc3ccccc23)c1,AC50,[3],17.4 µM (active)
CC=Cc1ccc(OCC)c(O)c1,AC50,[3],5.31 µM (active)
CCc1ccc(O)cc1,outcome,[6],inactive
same,outcome,[5],inactive
CC(C)CCCCCCc1ccc(OCCOCCO)cc1,AC50,[6],3.19 µM (active)
same,AC50,[5],25 µM (active)
CC1CCC(C(C)C)C(O)C1 (stereo not drawn),outcome,[6],inactive
same,outcome,[5],inactive
CCOC(=O)[C@@H](C)Oc1ccc(Oc2nc3ccc(Cl)cc3o2)cc1,outcome,[6],inactive
same,outcome,[5],inactive
CCCCCCC(C)(C)S,outcome,[4],inactive
same,outcome,[5],inactive
NC(=S)NNC(N)=S,outcome,[3],inactive
CSCCC=O,outcome,[4],inactive
same,outcome,[5],inactive
CC(C)CCCCCCCCCCCCCCC(=O)O,outcome,[4],inactive
same,outcome,[5],inactive
CCCC(O)C(O)CO (stereo not drawn),outcome,[3],inactive
Nc1ccc(Cl)c([N+](=O)[O-])c1,outcome,[3],inactive
CC=Cc1ccc(OC)c(OC)c1,outcome,[3],inactive
CN1CCOCC1,outcome,[5],inactive
CS(=O)(=O)OCCCCOS(C)(=O)=O,AC50,[7],25 µM (active)
same,outcome,[3],inactive
O=Cc1ccccc1S(=O)(=O)O,outcome,[5],inactive
Nc1ccc2cc(S(=O)(=O)O)cc(O)c2c1N=Nc1ccccc1C(F)(F)F,AC50,[4],2.32 µM (active)
same,outcome,[5],inactive
CCCCCCCCCCCCCC(=O)OCC(O)CO (stereo not drawn),outcome,[6],inactive
same,outcome,[5],inactive
BrCc1cccc(Oc2ccccc2)c1,outcome,[6],inactive
same,AC50,[5],56.3 µM (active)
